We go through 19 compounds from PubChem BioAssay (NCATS).

As a reminder, the viability is a read-out of living cells in per cent, often relative to untreated cells.

Several values for one entry are separate records, joined by “and”; a condition that tells them apart may be missing. Equal entries are not always repeated. Records with an inconclusive call do not appear. Values without a mark were called inactive. Activity calls are given as the source filed them. The call rests on the fitted dose curve; in most records, active means well fitted curve in the direction sought with a large enough effect; inconclusive means small, poorly fitted or top-dose-only effect, or another doubt; inactive means no such curve, though single readings can be large; an effect the other way counts as inactive or inconclusive.

Experiment [1] addresses Cellular tumor antigen p53 (Homo sapiens) (UniProt P04637). The experiment is described as follows: Primary qHTS for small molecule compounds that upregulate eGFP-tagged delta133p53alpha (in N-terminal) cells. (AID 2060322). Further: nearly all actives have a fitted effect of over 75% in size. Further: potency means the concentration at half of the fitted maximal effect.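 On activation: series mostly up to about 56 µM; 0% = DMSO vehicle and 100% = reference activator.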 As to conditions: NCI-H358 eGFP-delta133p53alpha fluorescence, 24 h; activation: active compounds read high. In outline: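 NCI-H358 cells pre-induced 24 h with 10 ng/ml doxycycline to express N-terminal eGFP-delta133p53alpha, then dosed 24 h at 37C without doxycycline; fixed, Hoechst-stained, GFP intensity by laser scanning cytometry, normalized to DMSO (0%) and 57.5 uM 5-azacytidine (100%).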

In experiment [2] the target is Aldehyde dehydrogenase, mitochondrial (Homo sapiens) (UniProt P05091). The experiment is described as follows: qHTS for Inhibitors of the Aldehyde Dehydrogenase Family (ALDH2) Primary screen (AID 2061308).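 Further: plate controls were vehicle for no effect and reference inhibitor for full effect; nearly all actives have a fitted effect of over 55% in size.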
Experiment [3] concerns the target Retinaldehyde dehydrogenase 3 (Homo sapiens) (UniProt P47895). Description: qHTS for Inhibitors of the Aldehyde Dehydrogenase Family (ALDH1A3) Primary screen (AID 2061315).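 Further: plate controls were DMSO vehicle for no effect and reference inhibitor for full effect.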
Experiment [4] can be described thus: BET inhibitor-based combinations targeting novel dependencies in MECOM-rearranged (r) AML: OCI-AML3 cell line (AID 2202232). Further: nearly all actives have a fitted effect of over 35% in size. Further: potency means the concentration at half of the fitted maximal effect. As to conditions: Potency: OCI-AML3 viability. The method, boiled down: (§1)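 Luminescent ATP readout (CellTiter-Glo) after 48 hr drug exposure gives viability. Curves span 11 concentrations and are normalized to DMSO and empty wells. Activity is reported as area under the curve and its Z-transform within each cell line.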

Experiment [5] can be described thus: BET inhibitor-based combinations targeting novel dependencies in MECOM-rearranged (r) AML: MV-4-11 cell line (AID 2202233). Further: nearly all actives have a fitted effect of over 45% in size. Further: potency means the concentration at half of the fitted maximal effect. In outline:
(§2)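 Luminescent ATP readout (CellTiter-Glo, 15 min at room temperature) after 48 hr drug exposure gave viability. Dose-response curves, normalized to DMSO and empty-well controls, were summarized as area under the curve and its mean-centred Z-score.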

The nature of experiment [6]: BET inhibitor-based combinations targeting novel dependencies in MECOM-rearranged (r) AML: HNT-34 cell line (AID 2202234). Further: nearly all actives have a fitted effect of over 35% in size. Further: potency means the concentration at half of the fitted maximal effect. The method, boiled down: as §2
The nature of experiment [7]: BET inhibitor-based combinations targeting novel dependencies in MECOM-rearranged (r) AML: UCSD-AML1 cell line (AID 2202235). Further: nearly all actives have a fitted effect of over 40% in size. Further: potency means the concentration at half of the fitted maximal effect. In outline:
as §2

Experiment [8] is described as follows: BET inhibitor-based combinations targeting novel dependencies in MECOM-rearranged (r) AML: AML-191 cell line (AID 2202236; further: nearly all actives have a fitted effect of over 35% in size; further: potency means the concentration at half of the fitted maximal effect). In outline:
as §1

The nature of experiment [9]: BET inhibitor-based combinations targeting novel dependencies in MECOM-rearranged (r) AML: AML-194 cell line (AID 2202237; further: nearly all actives have a fitted effect of over 40% in size; further: potency means the concentration at half of the fitted maximal effect). The method, boiled down: as §1
The nature of experiment [10]: BET inhibitor-based combinations targeting novel dependencies in MECOM-rearranged (r) AML: SET-2 cell line (AID 2202231).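 Further: plate controls were DMSO treated cells for no effect and wells without cells for full effect; nearly all actives have a fitted effect of over 35% in size.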 As to conditions: SET-2 AML cells viability, CellTiter-Glo luminescence, 48 h; viability: active compounds read low, series mostly up to about 46 µM. In outline:
as §1
In general terms: Cellular ATP, detected with luciferase, serves as a proxy for viable cell number.

Cellular tumor antigen p53 (Homo sapiens), sequence (P04637 whole entry, looked up): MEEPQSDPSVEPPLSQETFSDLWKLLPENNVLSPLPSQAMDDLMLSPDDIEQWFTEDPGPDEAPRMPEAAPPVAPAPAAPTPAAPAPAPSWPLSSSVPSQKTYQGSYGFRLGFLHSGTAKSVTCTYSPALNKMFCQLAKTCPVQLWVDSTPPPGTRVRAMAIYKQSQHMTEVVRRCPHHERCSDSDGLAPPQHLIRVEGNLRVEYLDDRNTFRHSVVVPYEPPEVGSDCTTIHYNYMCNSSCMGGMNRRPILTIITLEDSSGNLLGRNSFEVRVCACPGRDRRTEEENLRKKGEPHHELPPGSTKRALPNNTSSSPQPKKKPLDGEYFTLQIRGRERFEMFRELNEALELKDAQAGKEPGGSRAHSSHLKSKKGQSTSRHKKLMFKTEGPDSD

In the case of `CC(C)c1c2cc(-c3ccnc(NC4CCC(NC5CCOCC5)CC4)n3)ccc2nn1C` (stereo not drawn), the Potency was 0.478 µM (active) in [1]; 0.209 µM (active) in experiment [4]; 0.0934 µM (active) in [5]; 0.235 µM (active) in [6]; 0.118 µM (active) in experiment [7]; 0.166 µM (active) in [8]. Moreover, the Potency entry in experiment [2] and in [3] was “inactive” in each case.
In the case of `Cc1nn(Cc2ccccc2Cl)c(C)c1CN(C)CC(O)COc1ccc(Cl)cc1` (stereo not drawn), the activation in experiment [1] is 32.2%. For the same compound, the Potency entry in [2], in experiment [3] and in experiment [7] was “inactive” each time. For the same compound, the Potency in [4] was 16.6 µM (active); in experiment [5], 20.9 µM (active); in experiment [6], 20.9 µM (active); in experiment [8] it was 23.5 µM (active).
Take `CN1CCN(c2ccc(OC(F)(F)F)c(Nc3ncc4c(n3)-c3c(c(C(N)=O)nn3CCO)CC4)c2)CC1`: the activation in experiment [1] is 85.7%. In addition, the Potency result in [2] and in [3] was “inactive” in each case. The Potency in experiment [4] was 0.059 µM (active); in experiment [5], 0.0934 µM (active); in experiment [7], 0.118 µM (active); in experiment [8] it was 0.132 µM (active); in experiment [9], 0.332 µM (active).
As for `O=C(CC12CC3CC(CC(C3)C1)C2)Nc1cccc2nc(NCCNCCO)ccc12`, the activation in experiment [1] is 11.8% and 6.68%. For the same compound, the Potency result in [2], in [3] and in experiment [8] was “inactive” each time. In addition, the viability in experiment [10] is 114%.
As to `CC(C)(O)c1cc2nc(-c3cnc(N)nc3)nc(N3CCOCC3)c2s1`, the activation in experiment [1] was 18.8%. The Potency entry in experiment [2] and in experiment [3] was “inactive” throughout. In addition, the Potency was 1.32 µM (active) in experiment [4], 1.32 µM (active) in experiment [5], 1.86 µM (active) in experiment [6] and 0.332 µM (active) in experiment [7].
In the case of `CC(C)(O)CC(=O)NCCn1ccc2ncnc(Nc3ccc(Oc4cccc(C(F)(F)F)c4)c(Cl)c3)c21`, the Potency in experiment [1] is 24.3 µM (active); in [4], 16.6 µM (active); in experiment [5], 13.2 µM (active); in experiment [6] it was 14.8 µM (active); in [7], 14.8 µM (active). For the same compound, the Potency result in experiment [2] and in [3] was “inactive” in each case.
As for `COc1nccc(-c2c(-c3ccc(F)cc3)ncn2C2CCNCC2)n1`, the activation in experiment [1] is 2.68%. The Potency result in experiment [2], in [3] and in [4] was “inactive” in each case. For the same compound, the Potency is 20.9 µM (active) in experiment [5], 16.6 µM (active) in experiment [7] and 20.9 µM (active) in experiment [8].
With `CC1=C(C(=O)Nc2cc3cn[nH]c3cc2F)C(c2ccc(Cl)cc2F)N=C(c2ccnc(Cl)c2)N1` (stereo not drawn), the activation in experiment [1] was -24.2% and 5.36%. Besides, the Potency result in experiment [2] and in experiment [3] was “inactive” throughout. The results for the Potency in experiment [4] and in experiment [5] were 16.6 µM (active) and 5.9 µM (active), respectively.
In the case of `COc1ccc(Cl)c(Nc2ncnc3cc(OCC4CCN(C)CC4)c(OC)cc23)c1`, the Potency in experiment [1] was 6.01 µM (active); in experiment [4], 29.5 µM (active); in experiment [5] it was 5.9 µM (active); in [6], 0.742 µM (active). Moreover, the Potency entry in experiment [2], in experiment [3] and in experiment [7] was “inactive” in each case.
In the case of `Cc1nc(-c2cccnc2)sc1C(=O)Nc1ccccc1-c1cn2c(CN3CCOCC3)csc2n1`, the activation in experiment [1] is 17.9%. The Potency entry in experiment [2], in experiment [3], in experiment [4], in [5], in experiment [6] and in experiment [7] was “inactive” throughout. In addition, the Potency entry in experiment [8] and in [9] was “inactive” each time.
As for `CCn1nc(C2CCN(C(=O)CCO)CC2)nc1-c1cnc(N)c(-c2nnc(C(C)(C)C)o2)n1`, in experiment [1], the activation is 6.33%. Further, the Potency result in experiment [2] and in experiment [3] was “inactive” in each case. Besides, the Potency in experiment [4] was 1.18 µM (active); in experiment [5], 5.9 µM (active); in experiment [6], 16.6 µM (active); in experiment [7], 5.9 µM (active).
As for `CC(Nc1ncnc2nc[nH]c12)c1cc2cccc(Cl)c2c(=O)n1-c1ccccc1` (stereo not drawn), in experiment [1], the activation is 27.7%. Moreover, the Potency result in [2] and in experiment [3] was “inactive” each time. The Potency in experiment [5] was 5.9 µM (active).
As for `COc1cc2nccc(Oc3ccc(NC(=O)Nc4cc(C)on4)c(Cl)c3)c2cc1OC`, the Potency in [1] is 30.6 µM (active) and 21.3 µM (active); in experiment [5] it was 1.05 µM (active); in experiment [6], 0.209 µM (active); in experiment [7], 16.6 µM (active); in experiment [8] it was 7.42 µM (active); in experiment [9] it was 6.61 µM (active). The Potency result in experiment [2] and in experiment [3] was “inactive” each time.
For `O=C(O)c1ccc(O)c2ncc(N3CCOCC3)cc12`, in experiment [1], the activation is 22.8%. Besides, the Potency entry in experiment [2], in [3], in experiment [4] and in experiment [7] was “inactive” in each case.
On to `NC(=O)c1ccc(N(C(N)=O)c2c(F)cccc2F)nc1-c1ccc(F)cc1F`, for which, in [1], the activation is 24.3% and 1.79%. Further, the Potency entry in [2], in [3], in experiment [5], in experiment [6], in experiment [7] and in [8] was “inactive” throughout. Moreover, the Potency entry in [9] is “inactive”.
In the case of `CCN(CCCOc1ccc2c(Nc3cc(CC(=O)Nc4cccc(F)c4)[nH]n3)ncnc2c1)CCOP(=O)(O)O`, the activation in [1] was 15.2%. In addition, the Potency entry in [2], in experiment [3] and in [7] was “inactive” each time. Further, the Potency in [4] was 0.468 µM (active); in experiment [5], 0.372 µM (active); in [9], 0.662 µM (active).
In the case of `CS(=O)(=O)N1CCc2c(-c3cnc(N)nc3)nc(N3CCOCC3)nc21`, the activation in experiment [1] was 26%. For the same compound, the Potency entry in experiment [2] and in experiment [3] was “inactive” throughout. Further, the Potency in [5] is 4.68 µM (active).
For the compound `Cc1cccc(Nc2nc(-c3ccncc3)cs2)c1`, in [1], the activation was 11.1% and -1.43%. The Potency entry in [2], in experiment [3], in experiment [4] and in [7] was “inactive” throughout.
On to `CN1CCN(C(=O)c2ccc3cc(CCNc4ncnc5ccc(C#N)cc45)ccc3c2)CC1`, for which the activation in [1] is -12.3%. For the same compound, the Potency entry in experiment [2] and in [3] was “inactive” in each case. The Potency in [5] is 7.42 µM (active).
